RTF Ca sens inh – cardiac RTF calcium desensitization; P19429+P45379; IANBD-labeled cardiac RTF, Ca2+ fluorescence; inhibition, % at 7.15 µM; 340,000 compounds, 0.12% hits; AID 493244;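 active means inhibition above the mean inhibition of all tested compounds plus 3 SD, cut at about 17% in these data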;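 further: assay run at fixed EC70 calcium of 1.6 mM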
CRFBP-R2 block – CRF-BP/CRF-R2 complex antagonism. HEK293 CRF-R2/CRF-BP, CRF-induced calcium fluorescence. inhibition, % at 11.8 µM. 350,000 compounds, 0.59% hits;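 active means inhibition of the ligand-induced calcium signal above about 50% at the single tested concentration, limit read from the data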
CRFR2-BP ag – agonists of human CRF-binding protein/CRF-R2 receptor complex | 350,000 compounds, 0.46% hits | activation, % at 13.2 µM | AID 588473 | HEK293 CRF-R2/CRF-BP, calcium dye fluorescence (FLIPR); percent of saturating CRF peptide response;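 active means activation of at least 50%, plus an integration ratio under a set limit after plate pattern correction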
RTF Ca sens act – cardiac RTF calcium sensitization; P19429+P45379; IANBD-labeled TnC RTF fluorescence at EC20 calcium; 0% EC20 calcium, 100% full calcium; activation, % at 7.2 µM; 340,000 compounds, 0.24% hits; AID 493008;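 active means activation above the mean over all tested compounds plus 3 SD, cut at about 30% in these data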;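 further: rise in fluorescence read as greater calcium sensitivity of cardiac thin filaments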
Myeloid diff MLP – myeloid differentiation induction. AID 624256. ER-HoxA9 myeloid progenitors, lysozyme-GFP differentiation, flow cytometry. 360,000 compounds, 1% hits. calls only at 10 µM;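 active means normalized GFP-positive differentiation at or above the plate's own cutoff, the solvent-only control mean plus 3 SD; inconclusive means no clear call, values can overlap the other calls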;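 further: cells exposed to compound for four days before flow analysis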
Of the large screens only hits and unclear results are named; the others gave an inactive call. Rows were chosen to be rich in hits. Some 2.2% of all compounds tested hit in one or more screens of this group.

CC=C(CC)C1(CCC)C(=O)NC(=S)NC1=O	none
CC1=NCCc2c1[nH]c1cc(O)ccc21	CRFR2-BP ag 220, RTF Ca sens act 334
COC(=O)C1=C(c2ccc(F)cc2OCc2ccccc2)C[C@@H]2CC[C@H]1N2C(=O)NCc1cccc(C(F)(F)F)c1	none
COC(=O)C1=C(c2ccc(F)cc2OCc2ccccc2)C[C@@H]2CC[C@H]1N2C(=O)NCc1ccccc1Cl	Myeloid diff MLP active
C1=NCCc2c1[nH]c1ccccc21	none
CCC(C)C1N=C(c2ccccc2)c2cc(Cl)ccc2N(CC(=O)NCc2ccco2)C1=O (stereo not drawn)	CRFBP-R2 block 55
O=[N+]([O-])/C=C/c1c(Cl)cccc1Cl	Myeloid diff MLP active
COc1cccc2c1N=C1CCCC3CN(C(C)=O)CCC123 (stereo not drawn)	none
C/C=C(\C)C(=O)N[C@@H](c1ccccc1)[C@@H](O)C(=O)O[C@H]1C[C@@]2(O)[C@@H](OC(=O)c3ccccc3)C3[C@](C)(C(=O)[C@H](O)C(=C1C)C2(C)C)[C@@H](O)C[C@H]1OC[C@@]31OC(C)=O (stereo partly drawn)	none
C[C@H]1COc2cc(N3CCN(C)CC3)ccc2S(=O)(=O)N1	none (no result: RTF Ca sens inh, CRFBP-R2 block, CRFR2-BP ag, RTF Ca sens act)
CN(C)c1ccc(NC(=O)CN2C(=O)CN=C(c3ccccc3)c3cc(Cl)ccc32)cc1	none
C/C=C(\C)C(=O)N[C@@H](c1ccccc1)[C@@H](O)C(=O)O[C@H]1C[C@@]2(O)[C@@H](OC(=O)c3ccccc3)C3[C@](C)(C(=O)[C@H](OC(C)=O)C(=C1C)C2(C)C)[C@@H](O)C[C@H]1OC[C@@]31OC(C)=O (stereo partly drawn)	Myeloid diff MLP active (no result: RTF Ca sens inh, RTF Ca sens act)
CSc1ccc(C(=O)C2CCCN(Cc3cnc(SC)nc3)C2)cc1 (stereo not drawn)	none
CC(C)N1C(=O)/C(=C/C=C/c2ccco2)C(=O)N(Cc2ccco2)C1=O	none
CC[n+]1c(-c2ccccc2)c2cc(N)ccc2c2ccc(N)cc21	Myeloid diff MLP active
Cc1ccc2nsnc2c1-n1c(C)nc2ccccc2c1=O	Myeloid diff MLP active
COC(=O)C1=C(c2ccc(F)cc2F)C[C@@H]2CC[C@H]1N2C(=O)N1CCC(O)CC1	none
CCn1ccnc1CN1CCCC(C(=O)c2ccc(SC)cc2)C1 (stereo not drawn)	Myeloid diff MLP active
CC(=O)O[C@H]1CC[C@@]2(C)[C@H](C1)C(=O)C[C@H]1[C@@H]3CC[C@@H]4[C@@H](CN5C[C@@H](C)CC[C@H]5[C@@]4(C)O)[C@@H]3C[C@@H]12	none
CN1CC=C(c2c[nH]c3ccccc23)CC1	Myeloid diff MLP active
COc1ccc2c3c([nH]c2c1)C(C)=NCC3	Myeloid diff MLP active
COC1C(C)OC(OC2CC(C)(O)Cc3cc4c(c(O)c32)C(=O)c2c(O)cc3c(c2C4=O)OC2OC3(C)C(O)C(N(C)C)C2O)C(OC)C1(C)OC (stereo not drawn)	CRFR2-BP ag 198, RTF Ca sens act 678, Myeloid diff MLP inconclusive
CC(C)[C@H]1C(=O)N2CCC[C@H]2[C@]2(O)O[C@](NC(=O)[C@@H]3C=C4c5cccc6[nH]cc(c56)C[C@H]4N(C)C3)(C(C)C)C(=O)N12	Myeloid diff MLP active
CC(C)[C@@]1(NC(=O)[C@@H]2C[C@@H]3c4cccc5[nH]cc(c45)C[C@H]3N(C)C2)O[C@@]2(O)[C@@H]3CCCN3C(=O)[C@H](Cc3ccccc3)N2C1=O	Myeloid diff MLP inconclusive
C1=C(c2c[nH]c3ccccc23)CCN(Cc2ccccc2)C1	Myeloid diff MLP inconclusive
CN(C)c1ccc(NC(=O)CN2C(=O)CN=C(c3ccccc3)c3ccccc32)cc1	Myeloid diff MLP active
CCN1C(=O)C(=C/C=C/c2ccco2)C(=O)N(CC)C1=S	CRFR2-BP ag 50
CC(C)C[C@H]1C(=O)N2CCCC2[C@]2(O)O[C@](NC(=O)[C@@H]3C=C4c5cccc6[nH]cc(c56)CC4N(C)C3)(C(C)C)C(=O)N12 (stereo partly drawn)	RTF Ca sens act 31
COC(=O)C1=C(c2ccc(C(C)=O)cc2)C[C@@H]2CC[C@H]1N2C(=O)NCc1ccc(C(F)(F)F)cc1	CRFR2-BP ag 68
COc1ccc2c(c1)[nH]c1c(C)nccc12	none
Cc1ccc(-n2c(C)nc3ccccc3c2=O)cc1C	none
COC(=O)C1=C(c2cccc(OCc3ccccc3)c2)C[C@@H]2CC[C@H]1N2C(=O)NCc1ccc(N(C)C)cc1	Myeloid diff MLP active

Screening data as filed in PubChem.
